# This is a sample that favours compounds with a hit; in the whole collection about 2.1% have one here.
# aSyn rescue = alpha-synuclein toxicity inhibition in yeast; Yeast expressing alpha-synuclein, growth rescue, BacTiter-Glo, 24 h; Potency, µM (doses to about 46.1 µM), without a hit: at the highest dose growth rescue (activation), usual class: activators; actives 0.14% (n = 370,000); AID 652106; further: % of control where 0% means no effect; nearly all actives have a fitted effect of over 65% in size
#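 Screening used galactose-induced yeast with toxic alpha-synuclein levels, exposed to compound for 24 hr at 30 deg C. Cell growth, read with BacTiter-Glo luminescence, gave the measured signal.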
# Abeta rescue = restores growth of yeast expressing A-beta42 peptide. yeast expressing A-beta42, growth rescue, OD600, 48 h; response scale: 0% DMSO, 100% iron-clioquinol control. Potency, µM (series often up to 46.1 µM), hits mostly activators. actives 0.063% (n = 410,000). AID 1347071; further: nearly all actives have a fitted effect of over 55% in size
#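 Yeast A-beta toxicity model in growth medium with pinned compounds, 48 h at 30 C; growth read as absorbance at 600 nm. Normalized to FeCl3/clioquinol equimolar mix (positive) and DMSO (negative).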
# FUS yeast rescue = suppressors of FUS proteinopathy in yeast | Potency, µM (top dose mostly 76.6 µM), most hits filed as activators | actives 0.24% (n = 390,000) | S. cerevisiae FUS-expressing, growth rescue, OD600, 24 h;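 further: plate controls were DMSO vehicle for no effect and reference control for full effect; nearly all actives have a fitted effect of over 55% in size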
#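 Toxicity suppression screen in FUS-yeast. Cells induced with 2% galactose, starting OD 0.005, treated 24hr at 30C with compounds at multiple final concentrations; growth by OD600.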
# TDP-43 yeast inh = inhibitors of TDP-43 toxicity in yeast; TDP-43 expressing yeast growth rescue, BacTiter-Glo, 24 h; actives 1.8% (n = 410,000); Potency, µM (doses to about 46.1 µM), without a hit: at the top dose growth rescue (activation), usual class: activators; further: % of control where 0% means no effect; nearly all actives have a fitted effect of over 50% in size
#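 In this qHTS, compounds that restore growth of yeast expressing TDP-43 appear as activators. Cells (OD600=0.02, galactose medium, raffinose-pregrown) are incubated with compound 24 hr at 30 deg C and growth is quantified by BacTiter-Glo.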
# * marks the source's active call; other numbers are inactive results; i = inactive; ? = inconclusive; nt = no result shown; ! = not confirmed by another sample; [ ] = remark or other dose. The call rests on the fitted dose curve; in most records, active means well fitted curve in the direction sought with a large enough effect; inconclusive means small, poorly fitted or top-dose-only effect, or another doubt; inactive means no such curve, though single readings can be large; an effect the other way counts as inactive or inconclusive. Potency means the concentration at half of the fitted maximal effect.
SMILES,aSyn rescue,Abeta rescue,FUS yeast rescue,TDP-43 yeast inh
O=C(Nc1ccc2oc(-c3ccccc3)nc2c1)c1cccnc1,-7%,i,i,-20%
COc1cc(-c2cc(OC)c3c(C)oc(C)c3c(=O)c2)ccc1OC(=O)c1ccccc1Cl,nt,i,13µM*,13%
CCCNc1ncnc2c1c(-c1ccccc1)cn2-c1ccccc1,nt,i,?,22µM*
Cc1cccc(OCCCC(=O)NNC(=O)c2ccncc2)c1,0%,i,i,-6%
O=C(NCc1ccccc1F)c1sc2ncccc2c1-n1cccc1,nt,i,i,20µM*
Cc1c(Cc2ccccc2)sc(NC(=O)c2ccco2)c1C(N)=O,-49%,i,i,-41%
Cc1ccc(-c2onc(C)c2C)cc1S(=O)(=O)NCc1cccs1,nt,i,i,16µM*
Cc1ccc(NC(=O)CN(C)S(=O)(=O)c2cccc3nsnc23)cc1,1%,i,i,24%
COC(=O)[C@]12C[C@H](CC(=O)NCC3CCCCC3)C(=O)N(Cc3ccc(Cl)cc3Cl)C1=C[C@H](C(C)(C)C)O[C@@H]2C,nt,nt,i,nt
Cc1occc1C(=O)N/N=C/c1ccc(-c2ccccc2)cc1,-33%,i,i,-37%
C[C@H]1[C@@H](NC(=O)c2ccc(Cl)cc2)CC[C@@]23CCCN2C(=O)CCC[C@@H]13,nt,nt,i,nt
COc1ccc(Nc2ccccc2NC(=O)c2ccccc2Br)cc1,8%,i,i,16µM*
COc1ccc(OC(=O)c2c(C)nn(-c3ccccc3)c2C)cc1,-20%,i,i,22µM*
c1cc2c(cc1Cc1cncc(Cc3ccc4c(c3)OCO4)c1)OCO2,-8%,nt,nt,nt
Cc1cccc(CCN=c2c([N+](=O)[O-])nn(-c3ccccc3)n2O)c1,1%,i,i,16µM*
COc1ccc(C(=O)CSc2nnc(-c3n[nH]c4c3CCC4)n2N)cc1OC,nt,nt,i,nt
O=C(c1ccc(-c2ccc([N+](=O)[O-])cc2)o1)N1CCCCC1,0%,i,i,13µM*
Clc1ncnc2c1oc1ccccc12,-4%,i,i,18%
COc1ccc2c(c1)-c1c(ssc1=S)C(C)(C)N2C(=O)CSC1=NCCS1,7%,i,i,?
CCCS(=O)(=O)c1ncc(Cl)c(C(=O)N2CCN(c3ccc(OC)cc3)CC2)n1,nt,i,i,14µM*
O=C(NCc1ccco1)c1ccc(N2CCCCC2)c([N+](=O)[O-])c1,6%,i,i,?
Cc1cc(C)nc(NC(=O)/C=C/c2ccc(Cl)cc2Cl)c1,-17%,i,nt,7.1µM*
Cc1ccc(CS(=O)(=O)c2ncc(Cl)c(C(=O)Nc3nnc(C(C)C)s3)n2)cc1,20%,i,i,14µM*
Cc1noc(C)c1-c1ccc(C(=O)NCc2cccs2)c2occc12,-4%,i,i,16µM*
COc1ccc(Cn2c(C(=O)O)c(CNCCc3ccccc3Cl)c3ccc(C)cc32)cc1,nt,i,14µM*,?
SMILES,aSyn rescue,Abeta rescue,FUS yeast rescue,TDP-43 yeast inh
COc1ccc(Cn2c(C(=O)O)c(CNCCc3cc(OC)ccc3OC)c3ccc(C)cc32)cc1,nt,i,28µM*,4%
CCCCC(=O)NNC(=S)NC(=O)CCC,25µM*,?,i,-4%
O=C(Nc1ccc(F)cc1F)C1CCCN(c2ncnc3c2nc2n3CCCCC2)C1 (stereo not given),0%,i,i,?
CCC(C)NS(=O)(=O)c1ccc2[nH]c(=O)oc2c1 (stereo not given),nt,nt,i,nt
CNc1ccccc1C(C)(C)c1cc(-c2cccc([N+](=O)[O-])c2)no1,8%,11µM*,i,28%
CC1=NN(/C(=N\c2nnc(C)s2)Nc2ccccc2)[C@H](c2cccc3ccccc23)S1,3%,i,?,?
COc1ccc(OC)c(/C=C/C(=O)N2CCN(S(=O)(=O)c3ccc(C)cc3C)CC2)c1,17%,i,nt,-2%
CCCc1cc(=O)oc2cc3oc(C)c(C)c3cc12,-5%,i,nt,18%
COc1ccc(S(=O)(=O)Nc2ccc3oc(C)c(C(=O)O)c3c2)cc1,4%,?,i,3%
CC(C)N(Cc1ccccc1)C(=S)NC(=O)C1(C)CC1(Cl)Cl (stereo not given),0%,?,i,35µM*
O=C(NC1CCCC1)c1cnn2c1NC(=C1CC1)C=C2C(F)F,4%,nt,nt,nt
S=C1NC(c2ccccc2)=CC(c2ccccc2)N1 (stereo not given),17%,13µM*,?,-25%
c1ccc(-c2nnc3sc(-c4csc5c4CCCC5)nn23)cc1,2%,i,nt,20µM*
COc1cc(C(=O)N2CCN(c3cccc(C)c3C)CC2)cc(OC)c1OC,-4%,i,i,22µM*
O=C1[C@H]2[C@H](C=CC[C@H]2C(=O)N2CCN(c3ccccc3)CC2)CCN1Cc1ccccc1,?,i,i,28µM*
COc1ccc(NC(=O)c2cccc3c(-c4cnn(C)c4)coc23)cc1,9%,i,i,13µM*
CNC(=O)CC1C(=O)N(Cc2ccccc2)C(=S)N1NC(=O)c1cccc(F)c1 (stereo not given),-9%,i,nt,7%
NC(=S)N=Nc1ccc(O)cc1,-15%,i,nt,13µM*
Cc1c(C(=O)O)cnc2cc(-c3ccc(Cl)cc3)nn12,-4%,i,i,3.5µM*
CCC(C(=O)Nc1ccccc1N1CCCC1)c1cccc(Cl)c1 (stereo not given),nt,nt,i,nt
CC[C@@H](C)[C@H]1O[C@]2(CC[C@H]1C)C[C@@H]1C[C@@H](CC=C(C)[C@@H](O[C@H]3C[C@H](OC)[C@@H](O[C@H]4C[C@H](OC)[C@@H](O)[C@H](C)O4)[C@H](C)O3)[C@@H](C)C=CC=C3CO[C@@H]4[C@H](O)C(C)=C[C@@H](C(=O)O1)[C@]34O)O2,4%,nt,nt,nt
Cc1cc(C)nc(NC(=O)/C=C/c2ccccc2Cl)c1,-19%,i,nt,13µM*
O=C(CCC(=O)OCc1ccc(C(=O)Oc2ccc(Cl)cc2)cc1)Nc1ccccc1,-4%,i,i,-3%
COC(=O)[C@@]12CCCCC3=C1N(CCC3)C(=O)[C@H]2CC(=O)NCc1ccc(C)o1,nt,nt,i,nt
COc1ccc(Cn2c(=O)sc3ccccc3c2=O)cc1,?,i,i,11µM*
SMILES,aSyn rescue,Abeta rescue,FUS yeast rescue,TDP-43 yeast inh
COc1cccc(/C=N\N2CCN(c3ccc(C)cc3)CC2)c1O,nt,nt,i,nt
O=C(O)CCN1C(=O)/C(=C/c2ccc(F)cc2F)SC1=S,nt,nt,i,nt
O=S(=O)(c1ccc2c(c1)OCO2)N1CCN(c2nc(-c3cccs3)nc3ccccc23)CC1,0%,nt,nt,nt
COc1ccc(Cl)cc1NC(=O)N1CCN(c2ccccc2OC)CC1,13%,i,?,11µM*
COC(=O)c1ccccc1NC(=O)CSc1nnc(Cc2ccc(Cl)cc2)o1,6%,i,i,25µM*
Cc1c(N/N=C(\C#N)C(=O)c2ccccc2)c(=O)n(-c2ccccc2)n1C,17%,?,i,-12%[0.397 µM]
